# According to PubChem BioAssay (EPA / NIEHS):
# Active and inactive are the calls of the source. Rule for the calls: active = hit-call score of the fitted dose curve at least 0.9, where 1 is the maximum; inactive = score below 0.9.
# Assay: BSK_3C_Vis: BioMAP Diversity Plus: 3C Assay for Morphology Visualization (AID 2283025);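 note: fitted both ways so gain or loss versus DMSO counts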
# Conditions: primary human endothelial cells (HUVEC)
# Procedure: BSK_3C is a cell-based, multiplexed-readout assay that uses umbilical vein endothelium, a human vascular primary cell, with measurements taken at 24 hours after chemical dosing in a 96-well plate.BSK_3C_Vis is an assay component measured in the BSK_3C assay. It measures NA related to cell morphology using light microscopy technology.Data from the assay component BSK_3C_Vis was analyzed into 1 assay endpoint. This assay endpoint, BSK_3C_Vis, was analyzed with bidirectional fitting relative to DMSO as the negative control and baseline of activity. Using a type of morphology reporter, gain or loss-of-signal activity can be used to understand changes in the background control. Furthermore, this assay endpoint can be referred to as a secondary readout, because this assay has produced multiple assay endpoints where this one serves a background control function. To generalize the intended target to other relatable targets, this assay endpoint is annotated to the cell morphology intended target family, where the subfamily is cell conformation.
# The levels of cell surface (or secreted, indicated by the prefix "s") biomarker endpoints were measured by ELISA. Overt cytotoxicity to cells in confluent adherent cultures (all systems other than the BT system) was assessed by measuring total protein levels using sulforhodamine B (SRB) staining in parallel cultures at the time of biomarker measurements, indicated as SRB endpoints. For proliferation assays for adherent cell types, individual cell types are cultured at sub-confluence and relative cell numbers quantified by SRB staining at time points optimized for each system (48 h: 3C and CASM3C systems; 72 h: BT and HDF3CGF systems; 96 h: SAg system). SRB was performed by staining cells with 0.1% SRB after fixation with 10% TCA and reading wells at 560 nm.Viability and proliferation of PBMC (T cells) was quantified by Alamar Blue reduction for the SAg and BT systems. For PBMC viability (referred to as PBMC Cytotoxicity within the assay endpoint names), cells were plated (75,000/well in a 96-well plate) and then chemical samples added for 1 h before addition of activators, SEB and TSST-1 (20 ng/mL final concentration each). Cells were incubated for 90 h. Then, Alamar Blue (20 uL/well) (Invitrogen, Cat DAL1100) was added for 6 h, and the plates were read with a fluorescence microplate reader at 546/580 nm (excitation/emission). For PBMC proliferation, cells were plated and activated as above but incubated for only 16 h prior to addition of Alamar Blue. Plates were read after 6 h.
Structure (SMILES),outcome,AC50
CCOC(=O)/C=C(C)/C=C/C[C@@H](C)CCCC(C)C,inactive,–
Cn1sc(Cl)cc1=O,inactive,–
CCOP(=S)(OCC)Oc1ccc(S(C)=O)cc1 (stereo not given),inactive,–
CC1(C)Cc2cccc(O)c2O1,inactive,–
ClC1(Cl)C2(Cl)C3(Cl)C4(Cl)C(Cl)(Cl)C5(Cl)C3(Cl)C1(Cl)C5(Cl)C24Cl (stereo not given),inactive,–
CCN1CCC2(CC1)COc1cc3c(cc12)N(C(=O)c1ccc(-c2ccc(-c4nnc(C)o4)cc2C)cc1)CC3,–,6.51 µM (active)
CN(C)N=O,inactive,–
CC(C)(C)c1cc(O)ccc1O,–,39 µM (active)
COC[C@H](C)N(C(=O)CCl)c1c(C)csc1C,inactive,–
C=CC(=O)OCCCCCC(C)C,inactive,–
CCCCC(CC)CO[N+](=O)[O-] (stereo not given),–,37.4 µM (active)
CC(C)(OO)c1ccccc1,inactive,–
CC(C)CCCCCCOC(=O)c1ccccc1C(=O)OCCCCCCC(C)C,inactive,–
COP(=S)(OC)Oc1c(Cl)cc(C)cc1Cl,–,37.5 µM (active)
O=C(O)C(F)(F)C(F)(F)C(F)(F)C(F)(F)C(F)(F)C(F)(F)F,inactive,–
CC(=O)[O][Hg][c]1ccccc1,–,0.954 µM (active)
CC(=O)C(Cl)C(=O)N(C)C (stereo not given),–,37.5 µM (active)
O=C(OC1CCCCC1)c1ccccc1C(=O)OC1CCCCC1,–,5.63 µM (active)
ClC(Cl)=C(Cl)C(Cl)=C(Cl)Cl,–,37.5 µM (active)
COP(=S)(OC)Oc1cc(Cl)c(Cl)cc1Cl,inactive,–

Structure (SMILES),outcome,AC50
CCOP(=S)(OCC)Oc1nc(Cl)c(Cl)cc1Cl,–,39 µM (active)
O=S(=O)(c1ccc(Cl)cc1)c1ccc(Cl)cc1,inactive,–
CCCCCCCCC(=O)NCc1ccc(O)c(OC)c1,inactive,–
Oc1ccc(-c2ccccc2)cc1,inactive,–
ClCC(Cl)CCl,inactive,–
Nc1ncc([N+](=O)[O-])s1,inactive,–
OCc1ccco1,inactive,–
BrCCBr,inactive,–
CC(C)c1ccc(CO)cc1,inactive,–
O=C(Nc1ccc2[nH]ccc2c1)c1cc2cc(F)ccc2n1Cc1cccc(F)c1,–,12.8 µM (active)
ClC1=C(Cl)[C@]2(Cl)[C@H]3[C@H]([C@H]4C=C[C@H]3C4)[C@@]1(Cl)C2(Cl)Cl,–,13.6 µM (active)
O=C(O)C(F)(F)C(F)(F)C(F)(F)C(F)(F)C(F)(F)C(F)(F)C(F)(F)C(F)(F)C(F)(F)C(F)(F)F,–,37.8 µM (active)
O=[N+]([O-])c1ccc(O)c([N+](=O)[O-])c1,inactive,–
CCOP(=S)(OCC)SCCS(=O)(=O)CC,inactive,–
NC(=S)Nc1ccccc1,inactive,–
O=Cc1cccc(Oc2ccccc2)c1,inactive,–
CCCCCCCCc1ccc(O)cc1,–,39.3 µM (active)
CCOP(=S)(OCC)SCSP(=S)(OCC)OCC,inactive,–
O=c1[nH]c(=O)[nH]c(=O)[nH]1,inactive,–
CC(C)(C)CC(C)(C)c1ccc(O)cc1,–,6.71 µM (active)
